For this assay, the system named is HepG2. Nature of the assay: GSK_TCMDC: Percent inhibition of human HepG2 cell line. Test compounds present at 10uM. It is filed as functional.
Take `N#Cc1ccc(Sc2nnc(-c3ccccc3Cl)n2CC2CCCCC2)cc1[N+](=O)[O-]`: the Inhibition is listed as 30%.

`Nc1cccc(CNCc2cccc(-c3cccc(-c4nc5ccccc5[nH]4)c3)c2)c1.O=C(O)C(F)(F)F` registered an Inhibition of 1%.

The molecule `COc1ccc(Cc2nc3c(n2C(C)=O)SC(c2ccc(Cl)c(Cl)c2)=NN3C(C)=O)cc1` yielded an Inhibition of 0%.

The molecule `O=C(Nc1ccc(C(F)(F)F)cc1)c1ccc(NCCCN2CCCCCC2)c([N+](=O)[O-])c1` came in with an Inhibition of 42%.

In turn, `COc1c(C2CCN(CCCCNC(=O)c3ccc(-c4ccc(C#N)cc4)c(O)c3)CC2)ccc2c1CCCC2.Cl` came in with an Inhibition of 35%.

The molecule `NCC(NC(=O)c1ccc(-c2c[nH]c3ncccc23)s1)c1ccccc1.O=CO` (stereo not given) returned an Inhibition of 52%.

`COc1ccccc1C1CCN(C2CCC(NC(=O)/C=C/c3cc(C(F)(F)F)ccc3F)CC2)CC1` (stereo not given) showed an Inhibition of 39%.

`COc1ccc(C)cc1NC(=O)CSc1nc2cccnc2n1C1CCCCC1` showed an Inhibition of 14%.

Molecule `COc1ccc(CCc2ccc(-c3c(C)[nH]c(C)c(Cl)c3=O)cc2)cc1OC` gave an Inhibition of 0%.

On to `O=C(NCCCN1CCC(Cc2ccccc2)CC1)c1cc2c(Cl)nc3ccccc3c2s1`, for which the Inhibition was 22%.

For the molecule `O=C(COc1ccc(Cl)c(Cl)c1)NCCCCCN1CCCN(C(=O)Nc2cc(Cl)cc(Cl)c2)CC1.O=C(O)C(F)(F)F`, the Inhibition turned out to be 44%.

Molecule `Cc1cccc2nc(-c3ccc(-c4cccc(NC(=O)NCc5ccc(F)cc5)c4)cc3)[nH]c12` registered an Inhibition of 82%.

`CNCC(C)(C)c1nc(-c2ccc(Cl)c(O)c2)c(-c2ccncc2)[nH]1.Cl` had an Inhibition of 46%.

`Cl.c1ccc2ncc(CNCCCCCCCCNCc3cnc4ccccc4c3)cc2c1` registered an Inhibition of 8%.

`c1ccc2[nH]c(CN(Cc3nc4ccccc4[nH]3)Cc3nc4ccccc4[nH]3)nc2c1` displayed an Inhibition of 39%.

As for `Cn1cc(C2CCN(CCCCNC(=O)c3ccc(C(=O)Nc4ccc(C#N)cc4)cc3)CC2)c2ccccc21`, the Inhibition stood at 16%.

Take `CC(C)NC[C@@H](O)[C@H](Cc1ccccc1)NC(=O)c1cc2c3c(c1)c(C(C)C)cn3CCS(=O)(=O)N2C.O=CO`: the Inhibition was found to be 5%.

Take `Nc1nc(N)c2c(Cc3ccc(Br)cc3)cccc2n1`: the Inhibition stood at 28%.

In turn, `COc1ccc2[nH]ccc(=NN=Cc3cccc(C)n3)c2c1` came in with an Inhibition of 16%.

Molecule `COc1ccccc1C1CCN(C2CCC(NC(=O)/C=C/c3cccc(C(F)(F)F)c3)CC2)CC1` (stereo not given) displayed an Inhibition of 38%.

Regarding `CCOC(=O)C(CO)NC(=O)c1ccc([N+](=O)[O-])o1` (stereo not given), the Inhibition is given as 0%.

As for `NC12CC3CC(CC(C3)C1)C2` [AMANTADINE], the Inhibition is recorded as 31%.

`C=CCNC(=O)CCCNC(=N)N.Cl` displayed an Inhibition of 0%.

Molecule `COc1ccc(C=NN=c2cc[nH]c3ccccc23)c2ccccc12` displayed an Inhibition of 27%.

The molecule `O=C(Nc1ccc(C(=O)Oc2ccc(-c3ccccc3)cc2)cc1)N[C@@H](Cc1ccc(O)cc1)C(=O)NC1CCN(Cc2ccc(O)cc2)C1.O=C(O)C(F)(F)F` (stereo not given in full) registered an Inhibition of 0%.

`Cc1cc(NC(=O)c2sc3ccccc3c2O)no1` gave an Inhibition of 6%.

`CCCCCc1cnc2nc(N)nc(N)c2c1C.Cl` came in with an Inhibition of 64%.

`CN1CCN(Cc2nc(-c3ccc4c(Nc5ccc(Oc6ccccc6)cc5)ccnc4c3)cs2)CC1` displayed an Inhibition of 15%.

For the molecule `CCCCCC(C)C(C)c1cc(O)c2c(c1)OC(C)(C)CC2=Cc1ccncc1` (stereo not given), the Inhibition was 0%.

With `COc1ccc2nccc([C@@H](O)CN3CCC(NCc4cc5c(Cl)cc(Cl)cc5[nH]4)CC3)c2c1.O=C(O)C(=O)O`, the Inhibition worked out at 93%.

`CCCNCc1ccc(-c2ccc(CN(CCOC)C(=O)CC3CCCC3=O)cc2)nc1.O=C(O)C(F)(F)F` (stereo not given) registered an Inhibition of 5%.

For `c1ccc(CN2CCCN(c3ccc4c(c3)CCN(Cc3ccc(-c5ncc[nH]5)cc3)CC4)CC2)cc1`, the Inhibition was found to be 6%.

Molecule `Br.Oc1cccc(CCNCCCCCCNCCc2ccc(Cl)cc2)c1` showed an Inhibition of 23%.

`CO/C(=C\C=C\c1cc2cc(Cl)c(Cl)cc2[nH]1)C(=O)NCCCN1CCN(c2cccc(CCO)c2)CC1` came in with an Inhibition of 61%.

In the case of `CC(=O)Oc1c(C2CCN(CCCCNC(=O)c3ccc(-c4ccc(C#N)cc4)cc3)CC2)ccc2c1CCCC2`, the Inhibition is 21%.

As for `CC(=O)Oc1cc(C)ccc1C1CCN(CCCCNC(=O)c2ccc(-c3ccc(C(F)(F)F)cc3)cc2)CC1`, the Inhibition was 54%.

In the case of `O=C(NCCNc1ccnc(Nc2ccc(F)cc2)n1)Nc1ccc2c(c1)OCO2`, the Inhibition was found to be 15%.

For the molecule `COCCNCc1ccc(-c2cccc(CNC3CCN(Cc4ccccc4)CC3)c2)cc1.O=C(O)C(F)(F)F`, the Inhibition is given as 30%.

Regarding `O=C(CCc1c[nH]cn1)Nc1ccc(-c2ccc(-c3nc4ccccc4[nH]3)cc2)cc1`, the Inhibition is given as 46%.

The molecule `CCNc1cc(C(=O)N[C@@H](Cc2ccccc2)[C@H](O)CNC(C)CC(C)C)c(F)c(N2CCCCS2(=O)=O)c1.O=CO` (stereo not given in full) had an Inhibition of 6%.

The values above are taken from ChEMBL document CHEMBL1157539, “Thousands of chemical starting points for antimalarial lead identification” (Nature, 2010).
